In PubChem BioAssay (NCATS):
A number with no mark means an inactive call. Records with an inconclusive call do not appear. Where a call stands in place of a potency, no number is given. Activity calls are given as the source filed them. Calls come from the whole dose curve; as a rule, active = well fitted curve in the direction sought with a large enough effect; inconclusive = small, poorly fitted or top-dose-only effect, or another doubt; inactive = no such curve, though single readings can be large; an effect the other way counts as inactive or inconclusive. Where a SMILES comes first, the peptide text is derived from it.

How the values were obtained:
[1] = biological target: Phospholipid hydroperoxide glutathione peroxidase GPX4 (Homo sapiens) (UniProt P36969); test: Primary qHTS Assay for Inhibitors of Recombinant Selenoprotein Glutathione Peroxidase 4 (GPX4) (AID 1845192); note: nearly all actives have a fitted effect of over 65% in size
Outline: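 GR-coupled assay: recombinant GPX4 preincubated 30 min with compound at room temperature; final 200 nM GPX4, 1 mM GSH, 0.5 mM cumene hydroperoxide, 0.5 mM NADPH, 100 nM GR, 0.01% BSA, pH 7.5 Tris. NADPH fluorescence (340/450 nm) read at 0 and 15 min.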

[2] = biological target: Luciferin 4-monooxygenase (Photinus pyralis) (UniProt P08659); test: Primary firefly luciferase (FLuc) qHTS assay for identification of artifact compounds. (AID 1845220); note: nearly all actives have a fitted effect of over 60% in size
Outline: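 Titrated compounds were incubated 15 min at RT, protected from light, with luciferin and ATP at 10 uM; reaction started with 10 nM FLuc, luminescence imaged at 5 min, and concentration-response fitted by Hill equation.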

[3] = Primary fluorescence-based thiol-reactive (MSTI) qHTS assay for identification of artifact compounds. (AID 1845221); note: nearly all actives have a fitted effect of over 65% in size; note: potency is the fitted concentration of half-maximal effect;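 for activity change, negative = thiol reactive: series mostly up to about 54 µM; thiol-reactive compounds lower the probe fluorescence signal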
Outline: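 First, 4 uM MSTI in 2% DMSO/PBS pH 7.4 was dispensed; next, compounds were added; then plates sat 1 h at room temperature without light. Finally, emission at 598 nm was recorded.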

[4] = tested on: Nanoluciferase (engineered Oplophorus gracilirostris luciferase); test: Primary Nanoluciferase (NLuc) qHTS assay for identification of artifact compounds. (AID 1845222);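 note: NLuc secreted into diluted conditioned medium of S16 cells; series mostly up to about 54 µM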
Outline: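 qHTS format, against NLuc in S16 cell-conditioned medium. Nano-Glo substrate 1:100 was added after 15 min at room temperature. Luminescence was taken after a further 5 min.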

[5] = Primary redox qHTS assay for identification of artifact compounds. (AID 1845223)
Outline: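 Amplex Red (25 uM) and HRP (250 mU/mL) in HBSS, with compounds for 15 min, then 250 uM DTT for 30 min, room temperature, dark. Fluorescence 525/598 nm read; normalized to DMSO and 10 uM DA3003; Hill fit.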

Sequence of Phospholipid hydroperoxide glutathione peroxidase GPX4 (Homo sapiens) (P36969 whole entry, looked up): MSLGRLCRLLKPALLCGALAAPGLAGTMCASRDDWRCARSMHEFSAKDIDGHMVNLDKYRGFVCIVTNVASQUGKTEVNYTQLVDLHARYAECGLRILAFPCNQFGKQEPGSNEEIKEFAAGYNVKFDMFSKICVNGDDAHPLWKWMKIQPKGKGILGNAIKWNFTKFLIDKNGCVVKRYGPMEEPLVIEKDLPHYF

Compound	Potency [1]	Potency [2]	Potency [3]	Potency [4]	Potency [5]	outcome [2]	activity change, negative = thiol reactive [3]	activity, negative = inhibition [4]	redox activity (% of DA3003) [5]
C=C1CC/C=C(/CO)C(=O)C[C@@H]2[C@@H]1CC2(C)C	inactive	inactive	inactive	inactive	inactive				
Cc1c(N2C(=O)c3ccc(C(=O)O)cc3C2=O)c(=O)n(-c2ccccc2)n1C	inactive	inactive	inactive	inactive	inactive				
O=C(O)C[C@H]1CCC(=O)[C@@H]1C/C=C\CCOC1OC(CO)C(O)C(O)C1O (stereo not given in full)	inactive	inactive	7.36 µM (active)	inactive	inactive				
C[C@@H]1CC[C@]2(C)C3(C)CC[C@@]2(OC3=O)[C@@]12C[C@H](c1ccoc1)OC2=O	inactive	inactive	inactive	inactive	inactive				
C[C@]12CCC[C@](C)(C(=O)O)C1CCC13C=C(CO)C(CCC12)C3 (stereo not given in full)	inactive	inactive	inactive	inactive	inactive				
C=C1CCC(OC(C)=O)C2(C)CC3(O)OC(=O)C(C)=C3CC12 (stereo not given)	inactive	inactive	inactive	inactive	inactive				
CC1OC(OC2C(O)C(C(=O)O)OC(OC3CCC4(C)C(CCC5(C)C4C=CC4=C6CC(C)(C)CC(O)C6(C)CCC45C)C3(C)C)C2OC2OCC(O)C(O)C2O)C(O)C(O)C1O (stereo not given)	inactive					inactive [at 11.6 µM]	161% [at 11.5 µM]	-10.9% [at 11.6 µM]	18.4% [at 11.5 µM]
C(#Cc1cccc(CN2CCOCC2)c1)CCN1CCCCC1	inactive	inactive	inactive	inactive	inactive				
C=C(C)C1CC2(CO)C(=CC1=O)CCC(O)C2C (stereo not given)	inactive	inactive	inactive	inactive	inactive				
C[C@@H]1CC[C@]2(C(=O)O[C@@H]3O[C@H](CO)[C@@H](O)[C@H](O)[C@H]3O)CC[C@]3(C)C(=CCC4[C@@]5(C)C[C@@H](O)[C@H](O)C(C)(C)C5CC[C@]43C)C2[C@]1(C)O (stereo not given in full)	inactive	inactive	inactive	inactive	inactive				
CC1NC(=O)CNC(=O)C(C(C)C)NC(=O)C2CCCN2C(=O)C(C(C)C)NC(=O)C(Cc2c[nH]c3ccccc23)NC1=O (stereo not given) (cyclo(GAWVPV); configuration not given here)	inactive	inactive	inactive	inactive	inactive				
CC(C)c1nc(N(C)S(C)(=O)=O)nc(-c2ccc(F)cc2)c1/C=C/[C@@H](O)C[C@@H](O)CC(=O)O	inactive	inactive	inactive	inactive	inactive				
CC(C)C1(O[C@@H]2O[C@H](CO)[C@@H](O)[C@H](O)[C@H]2O)CC=C(CO)CC1 (stereo not given in full)	inactive	inactive	11.7 µM (active)	inactive	inactive				
COc1ccc(C(O[C@@H]2O[C@H](CO)[C@@H](O)[C@H](O)[C@H]2O)C(CO)Oc2ccc(/C=C/CO)cc2OC)cc1O (stereo not given in full)	inactive	inactive	5.19 µM (active)	inactive	inactive				
O=C(/C=C/c1ccc(O)cc1)OC[C@H]1O[C@@H](OC(=O)/C=C/c2ccccc2)[C@H](O)[C@@H](O)[C@@H]1O	inactive	inactive	11.6 µM (active)	inactive	inactive				
CC(=O)O[C@@H]1[C@@H](OC(=O)/C=C/c2ccccc2)[C@H](C)O[C@@H](O[C@H]2[C@@H]3C=CO[C@@H](O[C@@H]4O[C@H](CO)[C@@H](O)[C@H](O)[C@H]4O)[C@@H]3[C@@]3(CO)O[C@@H]23)[C@@H]1OC(C)=O	inactive	inactive	inactive	inactive	inactive				
C=C1CC[C@@H]2[C@](C)(CO[C@@H]3O[C@H](CO)[C@@H](O)[C@H](O)[C@H]3O)CCC[C@@]2(C)[C@@H]1CCC1=CCOC1=O	inactive	inactive	inactive	inactive	inactive				
O=S(=O)(NC1CCNCC1)c1cc(S(=O)(=O)c2ccccc2)ccc1C(F)(F)F	inactive	inactive	inactive	inactive	inactive				
COc1cc(/C=C/C(=O)O[C@H]2[C@H](O)[C@@H](CO)O[C@@]2(CO)O[C@H]2O[C@H](COC(=O)c3ccc(O)cc3)[C@@H](O)[C@H](O)[C@H]2O)cc(OC)c1OC	inactive	inactive	inactive	inactive	inactive				
C[C@@H]1C/C=C/C=C\C=C\C=C\[C@H](O[C@@H]2O[C@H](C)[C@@H](O)[C@H](N)[C@@H]2O)C[C@@H]2O[C@](O)(C[C@@H](O)C[C@H]3O[C@@H]3/C=C/C(=O)O1)C[C@H](O)[C@H]2C(=O)O	inactive	inactive	inactive	inactive	inactive				
